Measurements taken from PubChem BioAssay.
“And” between values parts separate entries of the source, which are not always exact repeats. Equal values may be shown once. The source made the active and inactive calls.

What was measured:
[1] = small molecules captured by biotinylated probe aFSTL3 – biochemical, small-molecule microarray, fluorescence 635/667, stem cell growth factor project, primary screen (AID 1064); conditions: higher = more signal;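 further: measures binding of the biotinylated anti-FSTL3 antibody to printed compounds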
[2] = binders from COS7 lysate, DM2A8 probe, primary screen, torsin A project, cell lysate, small-molecule microarray, fluorescence 635/667 (AID 1065); conditions: higher = more signal, COS7 lysate expressing mutant human TOR1A
[3] = small molecules captured by biotinylated probe aFGF2 – biochemical, small-molecule microarray, fluorescence 635/667, stem cell growth factor project, primary screen (AID 1067); conditions: higher = more signal;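 further: measures binding of biotinylated aFGF2 protein to printed compounds on slides; z-score merges feature fluorescence and signal-to-noise across triplicate slides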
[4] = small molecules captured by biotinylated probe aFGF10 – biochemical, small-molecule microarray, fluorescence 635/667, stem cell growth factor project, primary screen (AID 1071); conditions: higher = more signal;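 further: score merges 667 nm spot intensity and signal to noise from triplicate slides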
[5] = target: Neurogenic locus notch homolog protein 2 (Homo sapiens) (UniProt Q04721); experiment: small molecules binding Notch2 protein – biochemical, small-molecule microarray, 635 nm fluorescence, stem cell growth factors, primary screen (AID 1073); conditions: higher = more signal
[6] = target: Pro-neuregulin-1, membrane-bound isoform (Homo sapiens) (UniProt Q02297); experiment: small molecules binding neuregulin-1 protein – biochemical, small-molecule microarray, fluorescence 635/667, psychiatric disease protein project, primary screen (AID 1075); conditions: NRG1 binding, 635 nm fluorescence, higher = more signal;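 further: score combines 667 nm spot fluorescence with signal to noise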
[7] = tested on: Neuregulin-1 EGF-like domain; experiment: small molecules binding NRG1 EGF domain – biochemical, small-molecule microarray, 635 nm fluorescence, primary screen (AID 1081); conditions: higher = more signal;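 further: binding of the protein to compounds printed on small-molecule microarray slides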
[8] = FRG1 expression reporter modulators in myotubes – cell-based, C2C12 myotubes, firefly/Renilla luciferase, luminescence, FRG1 inhibition for FSHD, primary screen (AID 1084); conditions: FRG1 promoter luciferase, higher = more signal, called active from +8 up or from −8 down
[9] = small molecules captured by biotinylated probe aFST – biochemical, small-molecule microarray, fluorescence 635/667, stem cell growth factor project, primary screen (AID 1086); conditions: higher = more signal;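 further: score merges 667 nm fluorescence with signal-to-noise of each printed compound spot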
[10] = binders of probe aHhip on microarray, primary screen, stem cell growth factor project, biochemical, small-molecule microarray, fluorescence 635/667 (AID 1087); conditions: higher = more signal;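 further: score merges spot fluorescence at 667nm with spot signal to noise ratio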
[11] = tested on: PRMT1 (protein arginine N-methyltransferase 1); experiment: small molecules binding arginine methyltransferase PRMT1 – biochemical, small-molecule microarray, 635 nm fluorescence, primary screen (AID 1088); conditions: higher = more signal;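 further: binding of Prmt1 protein to compounds spotted on small-molecule microarray slides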
[12] = growth effects on S. cerevisiae YJM789 – YJM789 clinical isolate, OD600, 24 h, basal, primary screen (AID 1089); conditions: higher = more signal, called active from +8 up or from −8 down;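 further: growth of clinical yeast isolate S. cerevisiae YJM 789 seeded 1000 cells per well; test concentration not given here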
[13] = S. pombe growth modifiers, basal conditions – strain 972, OD600, 24 h, no modulator, primary screen (AID 1090);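 further: basal condition with compound alone and no growth modifier present; test concentration not given here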; conditions: S. pombe 972 growth, higher = more signal, called active from +8 up or from −8 down
[14] = budding yeast growth modifiers under rapamycin – strain BY4716, OD600, 96 h, primary screen (AID 1091); further: test concentration not given here; conditions: S. cerevisiae BY4716 + rapamycin, higher = more signal, called active from +8 up or from −8 down
[15] = target: Torsin-1A-interacting protein 2 (Homo sapiens) (UniProt Q8NFQ8); experiment: small molecules binding lysate-expressed LULL1 – cell lysate, human LULL1 lysate, 635/667 nm fluorescence, primary screen (AID 1092); conditions: small-molecule microarray, hLULL1 lysate binding, 635 nm fluorescence; higher = more signal;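 further: probe is lysate of COS7 cells overexpressing human LULL1; score merges per-feature 667 nm fluorescence with signal-to-noise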
[16] = optical density change of DRC41 E. coli – strain DRC41, OD650, 24 h, E. coli filamentation project, primary screen (AID 1093);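 further: MC1000 strain lacking acrAB efflux and sulA so SOS filamentation is blocked; test concentration not given here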; conditions: E. coli DRC41 growth, higher = more signal, called active from +8 up or from −8 down
[17] = probe aLefty2 binding to arrayed compounds – biochemical, biotinylated probe, 635/667 nm fluorescence, primary screen (AID 1094); conditions: small-molecule microarray, higher = more signal;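 further: score merges spot fluorescence near 667 nm with spot signal-to-noise ratio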
[18] = tested on: Noggin (protein binding on small-molecule microarray); experiment: small molecules binding Noggin protein – biochemical, 635/667 nm fluorescence, primary screen (AID 1095); conditions: 635 nm fluorescence, higher = more signal;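 further: score merges 667 nm feature fluorescence with signal to noise over triplicate slides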
[19] = target: Neurogenic locus notch homolog protein 3 (Homo sapiens) (UniProt Q9UM47); experiment: small molecules binding NOTCH3 protein – biochemical, 635/667 nm fluorescence, primary screen (AID 1096); conditions: small-molecule microarray, 635 nm fluorescence, higher = more signal
[20] = probe aEGFR binding to arrayed compounds – biochemical, biotinylated probe, 635/667 nm fluorescence, primary screen (AID 1097); conditions: small-molecule microarray, higher = more signal;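 further: probe is a biotinylated anti-EGFR antibody binding compounds printed on slides; score combines fluorescence near 667 nm and signal to noise of each spot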

Chain of Neurogenic locus notch homolog protein 2 (Homo sapiens) (Q04721 whole entry, looked up, canonical isoform): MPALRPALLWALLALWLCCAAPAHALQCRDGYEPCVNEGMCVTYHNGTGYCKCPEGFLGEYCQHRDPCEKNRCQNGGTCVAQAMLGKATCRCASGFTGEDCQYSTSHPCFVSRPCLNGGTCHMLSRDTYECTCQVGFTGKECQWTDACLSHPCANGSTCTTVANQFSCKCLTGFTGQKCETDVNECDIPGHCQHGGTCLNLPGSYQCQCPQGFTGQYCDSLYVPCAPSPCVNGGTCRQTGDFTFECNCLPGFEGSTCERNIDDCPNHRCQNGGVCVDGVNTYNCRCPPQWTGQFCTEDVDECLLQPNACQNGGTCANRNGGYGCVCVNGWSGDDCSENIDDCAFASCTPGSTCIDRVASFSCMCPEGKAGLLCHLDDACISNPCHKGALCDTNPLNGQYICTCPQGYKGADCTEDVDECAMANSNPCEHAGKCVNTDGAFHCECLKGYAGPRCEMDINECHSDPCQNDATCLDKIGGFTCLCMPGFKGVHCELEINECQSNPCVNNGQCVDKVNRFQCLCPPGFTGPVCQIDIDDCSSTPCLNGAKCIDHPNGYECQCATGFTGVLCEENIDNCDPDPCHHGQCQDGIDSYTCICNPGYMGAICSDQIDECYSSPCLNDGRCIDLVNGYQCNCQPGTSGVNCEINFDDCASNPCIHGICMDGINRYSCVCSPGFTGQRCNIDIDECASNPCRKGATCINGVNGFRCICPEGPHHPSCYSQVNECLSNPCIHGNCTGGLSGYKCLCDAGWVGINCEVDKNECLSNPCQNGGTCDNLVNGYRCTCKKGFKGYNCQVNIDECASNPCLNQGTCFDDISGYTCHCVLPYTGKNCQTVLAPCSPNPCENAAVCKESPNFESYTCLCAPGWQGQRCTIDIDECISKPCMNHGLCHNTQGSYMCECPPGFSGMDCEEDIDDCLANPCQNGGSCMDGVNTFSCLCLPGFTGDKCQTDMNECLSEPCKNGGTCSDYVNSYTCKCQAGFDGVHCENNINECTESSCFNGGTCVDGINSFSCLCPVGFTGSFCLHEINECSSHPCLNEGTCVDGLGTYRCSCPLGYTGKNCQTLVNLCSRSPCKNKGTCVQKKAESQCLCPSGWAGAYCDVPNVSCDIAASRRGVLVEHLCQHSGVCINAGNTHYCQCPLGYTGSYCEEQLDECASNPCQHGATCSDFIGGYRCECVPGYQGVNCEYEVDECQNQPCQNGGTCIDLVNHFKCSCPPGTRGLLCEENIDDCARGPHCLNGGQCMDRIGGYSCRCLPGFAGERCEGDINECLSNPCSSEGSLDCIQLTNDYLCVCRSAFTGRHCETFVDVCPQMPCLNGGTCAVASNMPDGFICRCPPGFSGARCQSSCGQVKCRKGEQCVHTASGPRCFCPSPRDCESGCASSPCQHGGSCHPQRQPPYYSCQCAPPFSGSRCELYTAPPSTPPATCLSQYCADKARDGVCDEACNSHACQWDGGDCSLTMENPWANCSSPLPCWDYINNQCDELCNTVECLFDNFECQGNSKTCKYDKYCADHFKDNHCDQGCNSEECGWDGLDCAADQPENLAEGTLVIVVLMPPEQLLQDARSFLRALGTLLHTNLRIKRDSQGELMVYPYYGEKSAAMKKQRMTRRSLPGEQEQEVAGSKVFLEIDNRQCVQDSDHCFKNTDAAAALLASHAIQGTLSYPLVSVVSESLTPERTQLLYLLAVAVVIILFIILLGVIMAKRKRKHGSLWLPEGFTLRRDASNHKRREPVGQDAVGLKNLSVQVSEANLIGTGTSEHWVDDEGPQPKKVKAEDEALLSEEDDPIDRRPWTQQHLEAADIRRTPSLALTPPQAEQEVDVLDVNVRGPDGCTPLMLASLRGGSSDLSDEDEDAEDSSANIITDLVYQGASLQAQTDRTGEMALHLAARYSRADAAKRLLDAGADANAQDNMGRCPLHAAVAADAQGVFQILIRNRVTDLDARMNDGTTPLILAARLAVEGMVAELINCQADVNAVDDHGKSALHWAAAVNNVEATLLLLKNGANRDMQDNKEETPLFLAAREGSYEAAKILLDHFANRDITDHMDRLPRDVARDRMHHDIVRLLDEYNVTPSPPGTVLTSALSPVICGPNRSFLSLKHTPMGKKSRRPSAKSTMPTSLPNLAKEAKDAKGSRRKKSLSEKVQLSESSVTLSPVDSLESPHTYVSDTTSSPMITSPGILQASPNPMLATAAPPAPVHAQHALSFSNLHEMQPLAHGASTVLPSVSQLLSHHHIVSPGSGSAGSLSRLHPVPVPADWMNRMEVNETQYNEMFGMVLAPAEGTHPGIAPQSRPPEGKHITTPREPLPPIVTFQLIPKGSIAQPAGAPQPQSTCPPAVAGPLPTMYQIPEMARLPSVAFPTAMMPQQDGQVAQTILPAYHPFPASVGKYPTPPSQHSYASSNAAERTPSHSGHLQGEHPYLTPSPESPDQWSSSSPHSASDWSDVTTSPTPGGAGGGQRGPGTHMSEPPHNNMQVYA
Chain of Torsin-1A-interacting protein 2 (Homo sapiens) (Q8NFQ8 whole entry, looked up): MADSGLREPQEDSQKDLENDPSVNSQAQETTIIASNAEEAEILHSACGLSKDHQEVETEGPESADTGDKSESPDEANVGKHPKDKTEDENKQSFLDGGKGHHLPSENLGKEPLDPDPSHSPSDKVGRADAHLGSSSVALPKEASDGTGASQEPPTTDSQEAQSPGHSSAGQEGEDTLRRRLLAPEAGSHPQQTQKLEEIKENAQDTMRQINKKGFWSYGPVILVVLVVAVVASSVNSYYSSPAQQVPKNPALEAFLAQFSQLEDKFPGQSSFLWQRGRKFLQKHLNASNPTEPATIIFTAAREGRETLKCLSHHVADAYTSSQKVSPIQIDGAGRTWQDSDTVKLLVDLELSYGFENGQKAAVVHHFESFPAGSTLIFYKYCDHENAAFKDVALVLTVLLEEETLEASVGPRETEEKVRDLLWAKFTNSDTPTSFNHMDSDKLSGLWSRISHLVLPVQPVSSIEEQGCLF
Chain of Pro-neuregulin-1, membrane-bound isoform (Homo sapiens) (Q02297 whole entry, looked up, the tested form may be a part, canonical isoform): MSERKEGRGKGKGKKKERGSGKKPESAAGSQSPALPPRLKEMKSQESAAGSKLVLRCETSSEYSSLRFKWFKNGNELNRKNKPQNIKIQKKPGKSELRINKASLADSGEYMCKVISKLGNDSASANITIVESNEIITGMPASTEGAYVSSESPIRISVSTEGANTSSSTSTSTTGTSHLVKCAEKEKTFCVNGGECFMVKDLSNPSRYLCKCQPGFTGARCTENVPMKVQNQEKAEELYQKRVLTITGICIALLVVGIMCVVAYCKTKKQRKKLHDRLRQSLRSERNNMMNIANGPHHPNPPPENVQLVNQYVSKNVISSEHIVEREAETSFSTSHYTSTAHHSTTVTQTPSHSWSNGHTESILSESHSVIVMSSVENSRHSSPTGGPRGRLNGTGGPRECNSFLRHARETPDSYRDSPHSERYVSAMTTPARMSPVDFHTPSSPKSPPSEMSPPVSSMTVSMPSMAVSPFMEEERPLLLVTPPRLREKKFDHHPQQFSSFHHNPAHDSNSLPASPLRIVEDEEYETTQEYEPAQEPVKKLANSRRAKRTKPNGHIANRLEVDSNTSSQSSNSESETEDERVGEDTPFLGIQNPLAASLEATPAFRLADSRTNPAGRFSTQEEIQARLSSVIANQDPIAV

Structure (SMILES)	composite z-score [1]	composite z-score [2]	composite z-score [3]	composite z-score [4]	composite z-score [5]	composite z-score [6]	composite z-score [7]	z-score [8]	composite z-score [9]	composite z-score [10]	composite z-score [11]	z-score [12]	z-score [13]	z-score [14]	composite z-score [15]	z-score [16]	composite z-score [17]	composite z-score [18]	composite z-score [19]	composite z-score [20]
C[C@@H](ON=C1[C@H]2CCn3c(=O)n(-c4ccccc4)c(=O)n3[C@H]2[C@H](O)[C@@H]2O[C@H]12)c1cn([C@H](CO)Cc2ccccc2)nn1	-0.289	0.316	-0.113	0.449	0.308	0.11	0.536	0.887 (inactive)	0.0701	-0.64	0.587	-0.217 (inactive)	-0.165 (inactive)	0.0121 (inactive)	0.61	0.381 (inactive)	-0.282	0.557	0.668	-0.194
C[N+](C)(C)CCCCNC(=O)[C@@H]1C[C@@H]2C(=O)N[C@@H](CCCC[N+](C)(C)C)C(=O)N2[C@@H]1c1cccc(OCCO)c1	-0.0301 and -0.304	2.1 and 2.23	-0.0909 and -0.0573	1.07 and 1.2	0.556 and 0.0462	-0.181 and -0.179	1.07 and 1.16	-0.101 (inactive) and 0.844 (inactive)	0.311 and 0.464	0.463 and -0.0994	1.53 and 0.995	1.27 (inactive) and 0.389 (inactive)	-0.352 (inactive) and -0.297 (inactive)	-0.483 (inactive) and -1.92 (inactive)	0.864 and 2.09	0.616 (inactive) and 0.374 (inactive)	0.387 and 0.268	2.03 and 1.71	1.05 and 1.09	0.399 and 0.56
CC(C)C(=O)N[C@@H]1CCCN1C(=O)C=Cc1ccccc1	-0.46	0.323	-0.0781	0.405	0.99	0.208	1.07	-0.416 (inactive)	0.125	-0.0994	0.731	-0.91 (inactive)	-0.0986 (inactive)	-0.307 (inactive)	0.783	1.03 (inactive)	-0.14	0.783	0.786	0.0289
C[N+](C)(C)CCCCNC(=O)[C@H]1C[C@H]2C(=O)N[C@@H](CCCC[N+](C)(C)C)C(=O)N2[C@H]1c1cccc(OCCO)c1	-0.0665 and -0.363	-0.422 and 1.12	-0.0744 and -0.149	1.24 and 0.967	-0.0613 and 0.622	1.24 and 0.211	0.973 and 1.38	-0.194 (inactive) and -0.269 (inactive)	0.613 and 0.743	0.142 and -0.41	1.04 and 1.57	-0.604 (inactive) and -0.504 (inactive)	-0.0107 (inactive) and -0.805 (inactive)	-1.88 (inactive) and -1.81 (inactive)	2.58 and 1.78	-0.351 (inactive) and -0.201 (inactive)	-0.121 and -0.0153	1.89 and 1.75	0.914 and 1.1	0.0614 and 0.22
COc1ccc(-c2ccc3c(n2)CCCN3CC(O)CN2CCCc3nc(-c4ccc(Br)cc4)ccc32)cc1 (stereo not given)	0.0623 and 0.0721	0.744 and 0.464	0.12	0.505 and 0.348	0.684 and 0.709	1.05 and 0.841	0.973 and 0.101	3.12 (inactive) and 3.15 (inactive)	0.584 and 0.306	0.281 and 0.167	1.47 and -0.0348	0.0467 (inactive) and -0.621 (inactive)	-0.665 (inactive) and 0.124 (inactive)	-2.52 (inactive) and -1.64 (inactive)	1.24 and 0.778	0.0393 (inactive) and 0.816 (inactive)	0.351 and 0.141	0.348 and 0.245	0.877 and 0.491	0.181 and 0.106
C=C(C)C(=O)OC[C@@H]1CN2[C@@H](CC[C@@H](C)[C@@H]2c2ccc(Br)cc2)C(=O)O1	-0.577	-0.275	-0.083	0.733	0.636	0.776	1.1	-0.889 (inactive)	0.129	-0.0645	0.819	-0.792 (inactive)	-2.7 (inactive)	-1.52 (inactive)	1.32	0.53 (inactive)	-0.247	0.314	0.259	0.0251
Cc1cc2c(nc1C)CCCN2CC(O)CN1CCCc2nc(-c3ccc(Br)cc3)ccc21 (stereo not given)	0.738 and 1.41	0.694 and 0.644	0.115 and 0.363	0.902 and 0.602	1.15 and 1.39	1.56 and 1.11	1.16 and 1.11	4.83 (inactive) and 2.39 (inactive)	0.916 and 0.891	0.968 and 2.11	1.55 and 1.54	0.612 (inactive) and 1.25 (inactive)	-3.62 (inactive) and -0.716 (inactive)	-1.15 (inactive) and -0.578 (inactive)	1.25 and 1.75	-0.804 (inactive) and 0.109 (inactive)	0.467 and 0.823	1.02 and 0.741	1.1 and 1.11	0.304 and 0.48
C[C@@H]1CC[C@@H](C(=O)O)N[C@H]1c1ccc(-c2ccco2)cc1	-0.462	0.712	-0.0502	0.422	0.571	0.486	0.811	0.0786 (inactive)	0.583	-0.0173	1.06	0.804 (inactive)	-0.383 (inactive)	-0.476 (inactive)	0.534	-0.0778 (inactive)	0.0331	1.26	0.945	-0.115
C[C@@]1([C@@H](NC(=O)Cc2ccccc2)c2ccc(-c3ccccc3)cc2)C[C@H]1C1CCCCC1	1.12 and 2.03 and -0.0771	0.528 and 0.149 and 0.36	0.611 and 0.674 and -0.218	0.602 and 0.59 and 0.392	0.866 and 0.815 and 0.536	1.41 and 0.96 and 0.841	0.911 and 0.56 and 0.909	-1.2 (inactive) and -0.806 (inactive) and 1.29 (inactive)	0.57 and 2.41 and 1.59	0.319 and 2.76 and -0.609	0.314 and 0.316 and 0.125	0.375 (inactive) and 0.029 (inactive) and 0.56 (inactive)	-6 (inactive) and -0.107 (inactive) and 1.45 (inactive)	-0.167 (inactive) and 0.998 (inactive) and 2.36 (inactive)	-0.331 and 2.71 and 2.97	-1.16 (inactive) and -0.413 (inactive) and -1.74 (inactive)	0.586 and 1.19 and -0.294	-0.0626 and -0.481 and -0.08	0.444 and 0.213 and 0.544	0.0843 and 0.812 and -0.116
COC(=O)CC=C[C@@H](C)[C@@H](CO)NS(=O)(=O)c1ccc(C)cc1	-0.659 and -0.717	0.406 and 0.605	-0.108 and -0.0656	0.242 and 0.526	0.157 and 0.444	-0.386 and -0.0111	0.081 and 0.253	0.862 (inactive) and -1.81 (inactive)	0.544 and 0.35	-0.147 and 0.0505	-0.0055 and 0.604	0.102 (inactive) and 0.479 (inactive)	-0.178 (inactive) and -0.491 (inactive)	0.218 (inactive) and -0.249 (inactive)	0.0736 and 1.26	-0.0928 (inactive) and 0.0226 (inactive)	-0.37 and -0.0533	0.598 and 0.856	-0.15 and 0.745	-0.118 and 0.0192
CCOC(=O)c1ccc(NC(=O)O[C@H]2[C@H](OC(=O)Nc3ccccc3)[C@@H](OC(=O)Nc3ccccc3)[C@@H](OC)O[C@@H]2CO)cc1	0.181 and 0.179	0.791 and 0.936	0.211 and 0.164	1.01 and 1.18	1.59 and 1.44	1.46 and 1.3	1.33 and 1.43	1.13 (inactive) and 0.183 (inactive)	1.29 and 1.2	0.167 and 0.24	1.53 and 1.54	1.77 (inactive) and 1.97 (inactive)	1.07 (inactive) and 1.71 (inactive)	4.37 (inactive) and 7.27 (inactive)	3.22 and 3.23	-0.221 (inactive) and -1 (inactive)	0.244 and 0.0626	0.893 and 0.71	1.02 and 1.08	0.145 and 0.11
O=C1NC(=O)C2C1C=CC(C(O)c1ccc([N+](=O)[O-])cc1)N2Nc1ccc(Cl)cc1Cl (stereo not given)	0.396 and 1.04	0.0888 and 1.29	-0.0044 and 0.115	0.694 and 0.322	1.13 and 0.991	1.18 and 1.78	0.939 and 1.21	0.0748 (inactive) and -0.358 (inactive)	0.848 and 1.54	-0.226 and -0.236	0.551 and 0.395	-1.44 (inactive) and -1.78 (inactive)	-1.46 (inactive) and -1.07 (inactive)	-0.923 (inactive) and -0.888 (inactive)	3.3 and 3.03	0.33 (inactive) and 0.728 (inactive)	0.127 and 0.386	-0.142 and -0.311	0.843 and 0.588	0.0661 and -0.102
CCCNC(=O)OC[C@H]1O[C@H](CCON=C(C)CCN2CCc3nc(-c4ccccc4)c(-c4ccccc4)cc3C2)C=C[C@@H]1Oc1ccc(OC)cc1	-0.369	0.0379	-0.116	0.118	-0.247	0.48	0.524	0.198 (inactive)	0.142	-0.0994	0.497	1.12 (inactive)	-0.724 (inactive)	-3.57 (inactive)	1.04	0.385 (inactive)	-0.0638	0.553	-0.105	0.0321
C=CCN(Cc1ccccc1)C(=O)C1N(C(C)(C)CO)C(=O)C2C(C(=O)O)C3C=CC21O3 (stereo not given)	0.666 and 0.391	2.08 and -1.13	-0.206 and 0.511	-2.12 and -0.387	-2.15 and -1.36	-1 and -0.987	-0.372 and 0.11	0.551 (inactive) and 0.312 (inactive)	-0.847 and -1.28	-0.274 and -0.169	-1.67 and -1.32	-0.421 (inactive) and -0.475 (inactive)	-0.369 (inactive) and -0.243 (inactive)	-0.13 (inactive) and -0.429 (inactive)	-0.696 and -1.91	-0.333 (inactive) and 1.73 (inactive)	-0.0563 and -0.136	-2.68 and -1.76	-1.46 and -1.43	-0.25 and -0.242
